Screen size: about 320,000 compounds; about 200 (0.062%) were called active. Not shown: some 6% with an inconclusive outcome. The sample as a whole holds a higher share of actives than the screen did. A number with no mark means an inactive call. Calls come from the whole dose curve; as a rule, active = well fitted activation curve with a large enough effect; inconclusive = small, poorly fitted or top-dose-only effect; inactive = no such curve, though single readings can be large or run the other way.
Assay: qHTS assay for re-activators of p53 using a Luc reporter; note: nearly all actives have a fitted effect of over 45% in size; for activity change, positive = activation: % of control where 0% means no effect
Conditions: H1299 p53-A138V BP100-luciferase reporter, luminescence, 24 h; series mostly up to 92.2 µM; activity change, positive = activation: at the top concentration
Text: The p53 tumor suppressor plays a key role in suppression of tumorigenesis and in human carcinogenesis. It is frequently found inactivated in human cancers, mainly by point mutation. These point mutations are found in a wide variety of human cancers and a majority of them affect the DNA binding domain of the protein. The point mutations either alter native p53 conformation or abolish DNA contact. Additionally, cancer cells with p53 mutations are more resistant to chemo-radiation therapies. In order to find activators to reactivate this important protein, a cell-based screen for p53-dependent luciferase-reporter expression was developed. A p53-null H1299 lung cancer cell line was stably co-transfected with a temperature sensitive p53 mutant, p53-A138V, and a p53-responsive BP100-luciferase reporter. This cell model has previously been characterized in a gene chip profiling experiment for p53 activation. By lowering the culture temperature from 37 deg C (mutant p53 conformation) to 32 deg C (w.t. p53 conformation), a 30-60 fold increase in activation of luciferase activity is observed. At assay temperate, 37 deg C, basal reporter expression is very low and after the addition of detection reagent, a luminescent read-out is carried out. NIH Chemical Genomics Center [NCGC] NIH Molecular Libraries Probe Production Centers Network [MLPCN] MLPCN Grant: DA031088-01A1 Assay Provider (PI): Yi Sung, University of Michigan at Ann Arbor
5ul of 1000 cells per well are dispensed in all wells except column 4, into white solid-bottom TC-treated Kalypsys plates. The cells are kept in Opti-MEM and supplemented with 10% FBS and dispensed using a Multidrop (Thermo). Then using the Kalypsys pin-tool, 23nl of compounds are pinned. The compounds are starting concentration at 10mM, with 1:5 dilution, 4 points, and the control compound nocodazole is pinned in column 1 at 25mM, 1:3 dilution, in duplicate, 25mM nocodazole is pinned in column 2. Please note, all concentrations are working concentrations. 5ul of 1pM purified luciferase enzyme is dispensed using the Kalypsys dispenser in column 4. Plates are incubated for 24 hrs at 37 deg C, 5% CO2, and 95% humidity. Then 4ul of the detection reagent Amplite (ABD Bioquest) is added using the Kalypsys dispenser. Plates are incubated for 10 min at ambient room temperature and are then read on the ViewLux (Perkin Elmer) using a clear filter for a luminescent read-out.
Potency is the fitted concentration of half-maximal effect.

Row | Compound | activity change, positive = activation [%] | Potency
1 | O=C(NOCc1ccccc1)c1cccc([N+](=O)[O-])c1 | 24.5 | –
2 | Nc1ncnc2c1ncn2[C@@H]1O[C@H](CNCc2cccn2-c2nccs2)[C@@H](O)[C@H]1O | 3.16 | –
3 | Cc1ccc(S(=O)(=O)N2CCN(C(=O)COC(=O)CNC(=O)c3ccc(C(C)(C)C)cc3)CC2)c(C)c1 | 9.42 | –
4 | C=CC[C@@H](CC(=O)N[C@H](CO)Cc1ccccc1)C(=O)N[C@H](C)COC(=O)[C@@H](CC=C)Cc1ccc(F)cc1 | 3.98 | –
5 | Cc1ccc2c(c1)NC(=O)[C@@]1(C)[C@@H](c3ccccc3)[C@H]3COc4ccc(Cl)cc4[C@@H]3N1C2=O | 0.966 | –
6 | CC(=O)Nc1ccc(S(=O)(=O)Nc2ccc(N3CCCCC3)cc2)cc1 | 7.31 | –
7 | Cc1nc2cc(-c3ccc(F)cc3)nn2c(N2CCOCC2)c1C | 15.1 | –
8 | CCOC(=O)[C@H]1[C@H]2COc3ccccc3[C@@H]2N2C(=O)CN(Cc3ccccc3)C(=O)[C@@]12C | -0.503 | –
9 | Cc1c(NC(=O)C(C)OC(=O)c2ccccc2O)c(=O)n(-c2ccccc2)n1C (configuration not stated) | 0.846 | –
10 | CC(=C/c1ccccc1)/C=N/NC(=O)c1cc(C)oc1C | – | 11.2 µM (active)
11 | C#CCOCCOCCOCCNc1nc(N2CCN(C(=O)[C@H](CCCN=C(N)N)n3cc(C(N)[C@@H](C)CC)nn3)CC2)nc(N2CCN(C(=O)[C@H](CO)n3cc([C@@H](N)C(C)C)nn3)CC2)n1 (some centres not stated) | 0.362 | –
12 | CC(C)(C)OC(=O)C[C@H]1C/C=C\C[C@@H](CC(=O)N[C@H](CO)Cc2ccccc2)C(=O)NC[C@@H](c2ccccc2)OC1=O | 2.82 | –
13 | COc1ccc2[nH]c3c(c2c1)CCN1C(=O)C(CC(=O)NCc2cccc(C(F)(F)F)c2)C[C@H](C(=O)N2CCOCC2)[C@@]31C (some centres not stated) | -2.15 | –
14 | COc1ccccc1-c1nnc2n1N=C(c1ccc(OC(F)F)c(OCC3CC3)c1)CS2 | 4.56 | –
15 | CCN(CC(=O)NCc1ccc(F)cc1)S(=O)(=O)c1ccc(Cl)s1 | -4.07 | –
16 | O=C1NC(Cc2ccc(O)cc2)c2nc3ccc(Cl)cc3c(=O)n2-c2ccccc21 (configuration not stated) | 3.93 | –
17 | O=C(COC(=O)c1cccc(Cl)c1)NC(=O)NCc1ccccc1 | 6.37 | –
18 | Cc1cc(C(=O)N/N=C\C(Br)=C\c2ccccc2)c(C)o1 | – | 31.6 µM (active)
19 | COc1cccc(-c2sc3ccc(OC)cc3c2-c2ccc(OCCN3CCCCC3)cc2)c1 | 0.454 | –
20 | Cc1ccc(NC(=O)C2CCC(C(C)(C)C)CC2)cc1S(=O)(=O)N1CCOCC1 (configuration not stated) | 11.4 | –
21 | C[C@@H]1CN([C@H](C)CO)C(=O)c2cc(NC(=O)NC3CCCCC3)ccc2O[C@H]1CN(C)S(C)(=O)=O | 2.47 | –

Row | Compound | activity change, positive = activation [%] | Potency
22 | CC1Sc2ccc(C(=O)NCc3ccccc3Cl)cc2NC1=O (configuration not stated) | 0.128 | –
23 | O=C(Nc1ccc(N2CCOCC2)cc1)c1cccc(S(=O)(=O)N2CCOCC2)c1 | -1.76 | –
24 | CC1CCCN(c2ccc(C(=O)NCCc3ccccc3)cn2)C1 (configuration not stated) | – | 35.5 µM (active)
25 | Cc1cc(C(=O)N/N=C/c2ccc(N3CCOCC3)cc2)c(C)o1 | 1.2 | –
26 | CN(Cc1ccc(CNC[C@H]2O[C@@H](n3cnc4c(N)ncnc43)[C@H](O)[C@@H]2O)o1)S(C)(=O)=O | 15.9 | –
27 | CC[C@]12c3[nH]c4cc(CCC(=O)N(C)C)ccc4c3CCN1C(=O)[C@@H](CC(=O)NCCCN(C)C)C[C@@H]2C(=O)N1CCN(C(=O)c2ccco2)CC1 | -0.34 | –
28 | O=C(NCCC(=O)N1O[C@@H]2C=C[C@H]1C2)OCC1c2ccccc2-c2ccccc21 | -4.81 | –
29 | COc1cc(OC)cc(C(=O)NC(C(=O)N2CCC2)C(C)C)c1 (configuration not stated) | -1.81 | –
30 | COc1cc(OC)c(C(=O)NNC(=O)c2ccccc2-n2cccc2)cc1OC | -0.521 | –
31 | CCN1C[C@@H]2[C@@H]3C(=O)N(Cc4ccccc4)C(=O)[C@@H]3[C@](Cc3ccccc3)(C(=O)OC)N2C1=NC1CCCCC1 | -5.11 | –
32 | CC[C@@H](C)[C@@H]1CN([C@@H](C)CN2CCC[C@H]2CN2C(N)=NC[C@H]2C(C)C)C(=N)N1CCc1ccc(Cl)c(Cl)c1 | 1.67 | –
33 | CCOC(=O)C1CCCN(C(=O)CSc2nnc3nc(C)cc(C)n23)C1 (configuration not stated) | 2.38 | –
34 | CC(C)N(C(=O)[C@H]1C[C@H](CC(=O)NCCC2=CCCCC2)C(=O)N2CCc3c([nH]c4cc(CCC(=O)N(C)C)ccc34)[C@]12C)C(C)C | -2.05 | –
35 | CC(=O)c1ccc(NC(=O)CSc2nc3ccccc3c(=O)n2CCCN2CCOCC2)cc1 | -10.6 | –
36 | CN(C(=O)c1cccc(NC(=O)C2CCN(C(=O)OC(C)(C)C)CC2)c1)C1CCC1 | -1.82 | –
37 | CCC(CO)Oc1cc(NCc2ccccc2)c2ncn(C3CCCC3)c2c1 (configuration not stated) | -0.676 | –
38 | CC(=O)N(O)CCCCCNC(=O)CCC(=O)N(O)CCCCCNC(=O)CCC(=O)N(O)CCCCCNC(=O)CCC(=O)O | -0.988 | –
39 | Cc1cccc(-c2noc(CCC(=O)NC3CCCC3)n2)c1 | 3.23 | –
40 | COc1ccc(C(=O)Nc2cc(S(=O)(=O)N3CCCC3)ccc2Cl)cc1 | -1.71 | –
41 | Cc1ccc(C(=O)COC(=O)c2cccc(N3C(=O)c4c(C)nc5ccccc5c4C3=O)c2)cc1C | – | 35.5 µM (active)
42 | CC[C@]12c3[nH]c4ccc(OC)cc4c3CCN1C(=O)C(CC(=O)NCCN1CCOCC1)C[C@@H]2C(=O)N1CCN(C(=O)C2CC2)CC1 (some centres not stated) | 2.11 | –

From PubChem BioAssay AID504706 (National Center for Advancing Translational Sciences (NCATS), 2011)
